{"source": "ChEMBL document CHEMBL3988442", "about": "“University of Dundee, Small-Polar-MMV Screening Library” (2021)", "note": "The campaign covered roughly 38,000 compounds. About 1,200 (3.2%) showed an effect of 50% or more. The median lay at about -58%. Only a selection was taken, and strong results are over-represented in it overall.", "data": [{"tested_on": "Plasmodium falciparum", "assay": "Calibr Malaria Delayed Death Assay SOP", "format": "functional, organism-based", "design": "scale not given: in the data most compounds retested in dose-response had high values", "details": "concentration 4.99e-06 (unit not given; other assays of the set use mol/L)", "units": {"Percent Effect": "%"}, "values": [{"smiles": "O=S1(=O)c2ccccc2OCC2(CCN(CCO)CC2)CN1CC1CC1", "Percent Effect": 76.86}, {"smiles": "Nc1cccnc1N1CCC(O)CC1", "Percent Effect": -81.29}, {"smiles": "NCCc1nc(N(Cc2nccs2)C2CC2)c2ccccc2n1", "Percent Effect": -61.5}, {"smiles": "Cc1cc(NCC2CC(=O)Nc3ccccc32)nc(C)n1", "note": "(centres undefined)", "Percent Effect": -157}, {"smiles": "CCc1ccc(CN2CCNC(C(=O)N3CCN(C)CC3)C2)o1", "note": "(centres undefined)", "Percent Effect": -22.63}, {"smiles": "Cn1cccc1C(CNC(=O)COc1ccc(Cl)cc1Cl)N1CCCC1", "note": "(centres undefined)", "Percent Effect": 74.07}, {"smiles": "COc1ccc(CN2CCC3(CC2)CN(c2ccccn2)CCO3)cc1.O=C(O)C(F)(F)F.O=C(O)C(F)(F)F", "Percent Effect": 60.62}, {"smiles": "CCOCC(=O)NCCc1nc(C2CC2)cc(C(F)(F)F)n1", "Percent Effect": -127.5}, {"smiles": "CCN(CC)C(=O)c1c(Cl)cnn1CC", "Percent Effect": -101.8}, {"smiles": "Cc1ccc(N2N=C(C(=O)O)S(=O)(=O)c3cccnc32)cc1", "Percent Effect": -91.48}, {"smiles": "O=C(Cc1ccc2c(c1)CCC2)NC1CCN(Cc2ccccc2)CC1", "Percent Effect": 27.79}, {"smiles": "Cc1nc(N2CCCC2)nc2c1CCN(C(=O)C(C)C)CC2", "Percent Effect": -54.78}, {"smiles": "CN(C)CCNC(=O)c1ccn(-c2ccc3ccccn23)n1.O=C(O)C(F)(F)F", "Percent Effect": 83.48}, {"smiles": "COc1ccc(C2CCCCCN2Cc2cn(C)nc2C)cc1", "note": "(centres undefined)", "Percent Effect": -0.1987}, {"smiles": "Cc1ccc(CN2CCCn3c(nc(Cn4ccnc4)cc3=O)C2)s1", "Percent Effect": -9.733}, {"smiles": "Cc1ccc(CN2Cc3nnn(C)c3C(COCC(=O)N(C)C)C2)s1.O=C(O)C(F)(F)F", "note": "(centres undefined)", "Percent Effect": -90.04}, {"smiles": "Cc1ccc(C2CCCN2CC(=O)N(CCC#N)c2ccccc2)cc1", "note": "(centres undefined)", "Percent Effect": 61.31}, {"smiles": "OCC1CCCCN1CCn1ccnc1-c1nc2ccccc2[nH]1", "note": "(centres undefined)", "Percent Effect": 10.13}, {"smiles": "CCCN(CCC)c1ncc(S(=O)(=O)c2ccc(C)cc2)c(N)n1", "Percent Effect": 12.69}, {"smiles": "O=C1NCCCCC1Sc1ccccc1F", "note": "(centres undefined)", "Percent Effect": -25.7}, {"smiles": "Cc1cc(F)c(S(=O)(=O)NCCCN2CCC(O)CC2)cc1F", "Percent Effect": -91.17}, {"smiles": "Cc1cccc(CS(=O)(=O)NCc2nn(C)c3c2COCC3)c1", "Percent Effect": -48}, {"smiles": "CC(=O)N1CCCN(CCn2nc3ccccn3c2=O)CC1", "Percent Effect": -130.1}, {"smiles": "Cc1nn(CCNS(=O)(=O)NCc2ccccc2)c(C)c1Cl", "Percent Effect": -125.5}, {"smiles": "CCOc1ccc(CN(CCC#N)CCN2CCOCC2)cc1OC", "Percent Effect": -106.9}, {"smiles": "O=C(O)C(F)(F)F.O=C(O)C(F)(F)F.O=S1(=O)c2ccccc2C2(CCN(Cc3cccnc3)C2)N1CC1CC1", "note": "(centres undefined)", "Percent Effect": -8.635}, {"smiles": "CN[C@@H](C)C(=O)N(Cc1cccc(C)c1)Cc1ccccc1OC", "Percent Effect": 83.47}, {"smiles": "O=C(O)C(F)(F)F.O=C(O)C(F)(F)F.O=C(c1ccco1)N1C[C@H]2CCCN(Cc3ccncc3)[C@H]2C1", "Percent Effect": -22.95}, {"smiles": "CC(NCc1ccc(OCC(N)=O)cc1)c1ccc(Cl)cc1.Cl", "note": "(centres undefined)", "Percent Effect": 12.76}, {"smiles": "O=C(O)C(F)(F)F.c1cncc(CN2C[C@H]3CCC[C@@H](CNc4cnccn4)[C@H]3C2)c1", "Percent Effect": -3.57}, {"smiles": "COc1ccc2cnn(CC(=O)NC3CCCCC3)c(=O)c2c1OC", "Percent Effect": -20.95}, {"smiles": "O=C(C[C@@H]1COC[C@H]2CN(Cc3ccccc3)C[C@@H]12)N1CCCC1.O=C(O)C(F)(F)F", "Percent Effect": -13.07}, {"smiles": "COc1ccc(C(C)NCc2c[nH]nc2C)cc1OC.Cl", "note": "(centres undefined)", "Percent Effect": -66.18}, {"smiles": "CO[C@@H]1CCN(c2ncccn2)[C@H]1Cc1ccccc1", "Percent Effect": -224.1}, {"smiles": "COCCN1C[C@@H]2[C@@H](OC)CCN(Cc3ccco3)[C@@H]2C1.O=C(O)C(F)(F)F.O=C(O)C(F)(F)F", "Percent Effect": -1.66}, {"smiles": "O=C(NC1CCCN(CCCc2ccccc2)C1)C1=CCCCC1", "note": "(centres undefined)", "Percent Effect": -1.379}, {"smiles": "O=c1c(CN2CCSCC2)coc(O)c1CN1CCCC1", "Percent Effect": -11.49}, {"smiles": "COc1ccc(F)cc1C(C)NC(=O)Cn1ccc(=O)n(C)c1=O", "note": "(centres undefined)", "Percent Effect": -164.7}, {"smiles": "Cc1ccc(C)c(S(=O)(=O)NC(=O)c2cccc3c2OCCO3)c1", "Percent Effect": -117.7}, {"smiles": "CN1C[C@H]2N(c3ncccn3)CCC[C@@]2(C(=O)NCC2CC2)C1.O=C(O)C(F)(F)F", "Percent Effect": -55.87}, {"smiles": "CN(CCCC1CCCO1)C(=O)c1cccc(C#N)c1", "note": "(centres undefined)", "Percent Effect": -170.6}, {"smiles": "C[C@@H]1CN(Cc2c[nH]c(CC3CCCC3)n2)CC[C@]1(C)O", "Percent Effect": -135.8}, {"smiles": "COc1ccc(CNc2c(C)cnc3c2c(=O)n(C)c(=O)n3C)cc1", "Percent Effect": -41.96}, {"smiles": "O=C1CC(c2ccc3c(c2)OCO3)c2c(n3ccsc3nc2=O)N1", "note": "(centres undefined)", "Percent Effect": -91.85}, {"smiles": "Cc1ccc(-c2nc(CN3CCn4c(nnc4C4CC4)C3)co2)c(C)c1", "Percent Effect": -40.53}, {"smiles": "NCCc1nc(N(Cc2cncs2)C2CC2)c2ccccc2n1", "Percent Effect": -36.69}, {"smiles": "O=C1COc2cc(C(=O)NS(=O)(=O)c3ccc(F)cc3)ccc2N1", "Percent Effect": -21.19}, {"smiles": "CC(=O)Nc1ccc2nc(CN(C)Cc3noc(C)n3)ccc2c1", "Percent Effect": -81.21}, {"smiles": "COc1ccc(CN2C[C@@H]3COC[C@@H](CC(=O)N4CCCC4)[C@@H]3C2)cc1.O=C(O)C(F)(F)F", "Percent Effect": -28.59}, {"smiles": "CC(=O)c1cccc(OCc2cc(C(=O)N3CCCCO3)n[nH]2)c1", "Percent Effect": -55.13}, {"smiles": "Cc1ccc(CNCC2Cn3nncc3CO2)s1", "note": "(centres undefined)", "Percent Effect": -76.38}, {"smiles": "CCc1nc(CN2CCCC(N(C)CCn3cccn3)C2)no1", "note": "(centres undefined)", "Percent Effect": -71.81}, {"smiles": "CCN(Cc1cnn(CC)c1)Cc1c(Cl)cncc1Cl", "Percent Effect": -11.88}, {"smiles": "CN1CCCN(c2ccc(F)cc2CNC(=O)c2ccsc2)CC1", "Percent Effect": 59.32}, {"smiles": "Cc1cc(OC(F)F)c(C(=O)N2CCC(N(C)C)CC2)s1", "Percent Effect": -15.44}, {"smiles": "CCc1cc(CNC(=O)N(C2CC2)C(C)c2ccco2)on1", "note": "(centres undefined)", "Percent Effect": -36.38}, {"smiles": "CC1=NOC(C(=O)N(C)CCCn2nc(C)cc2C)C1", "note": "(centres undefined)", "Percent Effect": -92.45}, {"smiles": "O=C(O)C(F)(F)F.O=S(=O)(c1cccs1)N1Cc2nc(CN3CCCCC3)oc2C1", "Percent Effect": -52.21}, {"smiles": "CC(C)NC(=O)C1CN(C(=O)Cc2ccccc2)CC12CCOCC2", "note": "(centres undefined)", "Percent Effect": -95.53}, {"smiles": "CCN1C[C@@H]2[C@@H](OC)CCN(S(=O)(=O)c3cccnc3)[C@@H]2C1.O=C(O)C(F)(F)F.O=C(O)C(F)(F)F", "Percent Effect": -23.75}, {"smiles": "Clc1snnc1CN1CCCC1Cn1cncn1", "note": "(centres undefined)", "Percent Effect": -22.89}, {"smiles": "O=C1NCC(C(=O)Nc2ncc(Cc3ccc(F)cc3F)s2)N1", "note": "(centres undefined)", "Percent Effect": -63.93}, {"smiles": "CN(C)c1ncc(NC(=O)c2ccccc2C(F)(F)F)cn1", "Percent Effect": -13.75}, {"smiles": "CN1CCOC(CNCc2cccc(OC(F)(F)F)c2)C1", "note": "(centres undefined)", "Percent Effect": 1.205}]}]}
